# Bioassay records from PubChem BioAssay.
# LASV entry inh = blocks Lassa virus binding to or entry into cells; Lassa virus pseudotype entry inhibition, cell reporter; Potency, µM (titrated, usually from 37.9 µM), without a hit: at the top dose activity change, negative = inhibition, most hits filed as inhibitors; hit rate 1.2% among 300,000; calls by dose curve; tested in HEK293 cells; further: potency means the concentration at half of the fitted maximal effect; on the % scale 0 is the no-effect control and ±100 the full control effect; nearly all actives have a fitted effect of over 50% in size
# Cycloheximide cs = affects cycloheximide protein synthesis inhibition readout, counter-screen | cell reporter, cycloheximide protein synthesis inhibition counterscreen | hit rate 12% among 300,000 | AID 2314 | max response, %; in the data active means max response mostly above about 13%, no sharp cut-off; inactive means mostly below about 14%; further: read at 38.3 µM for the half of the compounds with a filed dose; 0% is about no effect
# Marburg entry inh = inhibitors of Marburg virus binding or cell entry; Marburg virus pseudotyped entry inhibition, cell reporter; hit rate 1.8% among 300,000; Potency, µM (doses to about 37.8 µM), inactives show at the highest dose activity change, negative = inhibition, actives largely listed as inhibitors; calls by dose curve; tested in HEK293 cells; further: potency means the concentration at half of the fitted maximal effect; on the % scale 0 is the no-effect control and ±100 the full control effect
# Pf growth 96h = inhibits malaria parasite growth, 96 h; P. falciparum luciferase reporter growth, 96 h; Potency, µM (top dose mostly 28.7 µM), for the others: at the top dose activity change, negative = inhibition, actives largely listed as inhibitors; hit rate 6.9% among 320,000; AID 504834; further: potency means the concentration at half of the fitted maximal effect; on the % scale 0 is the no-effect control and ±100 the full control effect
#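 Readout is luminescence from an integrated firefly luciferase in P. falciparum. Red cells, 2% hematocrit and 0.05% parasitemia final, were cultured with compound through two parasite generations (96 hours) at 37 C, 5% CO2.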
# Shiga inhibitor = blocks Shiga toxin action in Vero cells. Vero cells, Shiga toxin protein synthesis inhibition reporter. inhibition, % at 38.7 µM. hit rate 9.2% among 290,000; in the data active means inhibition mostly above about 28%, no sharp cut-off; inactive means mostly below about 43%; further: 0% is about no effect
# Pf growth 48h = inhibits P. falciparum growth in the first generation, 48 h; P. falciparum luciferase growth in erythrocytes, 48 h; hit rate 5.9% among 310,000; Potency, µM (top dose mostly 28.7 µM), for the others: top-dose activity change, negative = inhibition, hits mostly inhibitors; further: potency means the concentration at half of the fitted maximal effect; on the % scale 0 is the no-effect control and ±100 the full control effect
#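 Luciferase-expressing P. falciparum in infected erythrocytes (2% hematocrit, 0.1% parasitemia final) in RPMI 1640/0.5% Albumax were exposed to compound for 48 hours at 37 C, 5% CO2; growth read as luminescence.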
# Starred values were filed as active, the others as inactive; ? = inconclusive; . = no result given; ! = a repeat was not active; [ ] = remark or other dose. Compounds with a hit are over-represented: about 19% of the library has one in this group of screens. Unless noted, the call rests on the fitted dose curve; in most records, active means well fitted inhibition curve with a large enough effect; inconclusive means small, poorly fitted or top-dose-only effect, or another doubt; inactive means no such curve, though single readings can be large or run the other way.
SMILES,LASV entry inh,Cycloheximide cs,Marburg entry inh,Pf growth 96h,Shiga inhibitor,Pf growth 48h
O=C(O)c1ccccc1-c1c2ccc(=O)cc-2oc2cc(O)ccc12,28.1µM*,-6.1,35.3µM*,-19.3%,-3.8,-6.6%
Cc1cc(C)cc(N(CC(=O)NC2CCCC2)C(=O)c2csnn2)c1,-8.9%[46.1 µM],-1.5,?,10.7%,-8.1,3.7%
Cc1c(-c2nc(-c3ccc(C(C)(C)C)cc3)no2)n(C)oc1=O,?,60.3*,?,-70.5%,161.3*,-72.6%
CSc1n[nH]c(NC(C)=O)n1,-6.8%,0.5,1.6%,8.2%,-28.0,1.17µM*
CCOC(=O)c1sc(=NC(=O)c2cccc(OC)c2)n(C)c1C,20.8%,36.4*,9.9%,1.8%,59.1*,85.3%
c1ccc(C2c3c(ccc4ccccc34)Oc3ncn4nc(-c5ccco5)nc4c32)cc1 (stereo unspecified),6.5%,-0.9,20.5%,?,-1.4,-8.5%
O=C(c1ccc(S(=O)(=O)Cc2cc(F)ccc2F)c([N+](=O)[O-])c1)N1CCCCC1,-3.3%,3.8,?,71.5%,-13.7,14.7µM*
CCOc1ccc(Br)cc1C(=O)N/N=C/c1cccc(C)n1,.,1.3,.,4.7%,23.8,8.2%
OCC1(CCc2ccccc2)CCN(C/C=C/c2ccccc2)CC1,.,-1.1,.,265.1%,-7.8,?
COc1ccccc1OCc1ccc(C(=O)Nc2ccccc2F)cc1,12.1%,6.7*,?,1.8%,47.3*,104.8%
CCOCCn1c(SCCCc2ccccc2)nc2c1c(=O)[nH]c(=O)n2C,-10.6%,-2.2,-10.9%[46.1 µM],.,-1.0,?
O=C(NCc1ccccc1)c1ccc(-c2ccccc2C(F)(F)F)o1,2.31µM*,37.1*!,?,?,11.4,8.1%
CCCCCc1ccc(OCCCC[n+]2ccc(C)cc2)c(CCCCC)c1,4.47µM*,-2.7,?,39.1%,0.3,0.465µM*
CC(=O)Oc1ccc(/C=C2\N=C(C3CCCCC3)OC2=O)cc1,-17.7%,4.3,0.8%,?,-2.9,9.3%
COC(=O)c1ccc(CSc2nc(N3CCOCC3)c3c(c2C#N)CC(C)(C)OC3)o1,3.2%,5.9,9.2%,157.1%[5.75 µM],-11.5,8.28µM*
COC(=O)c1sccc1NC(=O)Nc1ccc(C)cc1C,.,25.5,.,-22.5%,-1.2,0.0%
COc1cc(NCCCCCCCN)c2ncccc2c1,-4.1%,0.9,16.1%,3.7µM*,-5.6,2.62µM*
C=CCn1cc(C(=O)NCc2cccnc2)c(=O)c2cc(S(=O)(=O)N(CC)CC)ccc21,.,-1.2,.,29.4%,27.4,.
COc1ccc(C)cc1NC(=O)C(C)N1CCOCC1 (stereo unspecified),-6.9%[46.1 µM],-0.6,4.5%[46.1 µM],6.4%,5.3,-1.9%
Cc1cc(NC(=O)CCC(=O)N(CC(=O)NC2CCCC2)c2cccc(F)c2)no1,-8.5%,0.6,-6.0%[46.1 µM],?,-13.8,-17.6%
COc1cccc(C(=O)NCC2CCN(c3ccc(S(=O)(=O)N4CCOCC4)cc3)CC2)c1,?,-0.3,-2.6%,5.22µM*,-23.2,11.7µM*
CC(=O)Nc1cccc(C(=O)OCC(=O)Nc2ccc(Cl)cn2)c1,28.3%,.,0.8%[46.1 µM],5.8%,.,48.8%
C=C1[C@@H]2CC[C@H](C2)C1(C)C,.,-1.0,.,-3.3%,2.9,0.9%
CC(=O)c1cccc(NC(=O)c2cc(-n3cnnc3)ccc2Cl)c1,12.6%,-2.2,3.7%,.,40.6,3.2%
c1ccc(-c2nc3ccccc3[nH]2)nc1,?,72.2*,-32.0%,138.4%,117.0*,132.7%
SMILES,LASV entry inh,Cycloheximide cs,Marburg entry inh,Pf growth 96h,Shiga inhibitor,Pf growth 48h
O=C(Nc1ccc(O)c(-c2nc3ccccc3o2)c1)C1(c2ccccc2)CCCC1,-36.2%,4.7,?,29.5%,12.9,14.7µM*
CC(C)(C)NS(=O)(=O)c1cnc(Cl)c(Cl)c1,1.1%,-1.8,8.4%,-0.5%,13.5,0.0%
COc1ccc(-c2nnc(SC)o2)c(OC)c1,16.1%[46.1 µM],21.1*,10.7%[46.1 µM],-0.4%,71.6*,100.1%
Cc1nonc1OCCN1CCN(c2ccc([N+](=O)[O-])cc2)CC1,-8.6%[46.1 µM],19.6*,?,?,19.0,?
CCOC(=O)C(NC(=O)Cc1ccccc1)(Nc1cc(C)on1)C(F)(F)F (stereo unspecified),-4.6%,-0.9,?,-24.3%,3.7,-2.8%
CCCC(=O)NC(=S)Nc1ccc(N2CCOCC2)c(Cl)c1,15.3%,19.0*,9.7%,11.7µM*,43.6*,?
Cc1c(C)c2c(OCC(=O)O)cc3c(c2oc1=O)CCC(C)(C)O3,.,-6.3,.,-13.7%,-3.6,20.5%[0.00184 µM]
CN(C)c1ccc(CN(C(=O)C2COc3ccccc3O2)C2CCS(=O)(=O)C2)cc1 (stereo unspecified),32.4%[14.3 µM],3.5,-12.4%,5.22µM*,-4.9,?
CCCCNC(=O)c1cc2ccccc2s1,-2.1%,38.4*,0.5%[46.1 µM],-22.3%,71.5*,67.0%
CCc1ccc(NC(=O)C2(c3ccccc3)CC2(Cl)Cl)cc1 (stereo unspecified),16.4µM*,-4.2,0.3%,3.29µM*,-6.4,?
Nc1ccc(C(=O)N2CCN(S(=O)(=O)c3ccc(Br)cc3)CC2)cc1[N+](=O)[O-],-2.5%,.,-0.7%,8.28µM*,.,?
O=C1c2ccccc2-c2nc3ccccc3nc21,26.1%,28.7*,-4.2%,.,52.4,?
Oc1ccccc1C=NC1=NN(c2cccc(C(F)(F)F)c2)CC1,-8.6%,5.2,9.6%,2.08µM*,2.7,35.1%
CCOC(=O)C1(Cc2ccccc2)CCN(Cc2ccon2)CC1,-4.2%[46.1 µM],-1.8,-11.9%[46.1 µM],?,-9.1,?
CC(C)Cc1csc(NC(=O)C(C)C)c1C(=O)O,.,-2.4,.,18.0%,-11.3,15.1%
CCNC(=O)CC1SC(=Nc2ccc(C)cc2)NC1=O (stereo unspecified),-0.4%,2.4,?,6.6%,-5.9,29.3%
CC[C@H](C)[C@H](NC(N)=O)C(=O)NNC(=O)c1ccc(COc2cccc3cccnc23)cc1,-15.7%[46.1 µM],4.1,1.8%[46.1 µM],8.2%,34.3,1.4%
O=C1OC(Cc2ccccn2)C(O)=C1C1=NCCCCN1 (stereo unspecified),?,39.4*,1.6%,217.2%,115.8*,202.0%
O=C(NCc1ccccc1)c1ccc(C(=O)NCc2ccccc2)cc1,8.4%,.,8.1%,.,.,.
COc1ccc(N(C)S(=O)(=O)c2cccc(C(=O)Nc3nc4ccccc4[nH]3)c2)cc1,?,12.2,?,?,47.7,?
CCOC(=O)CSc1nc(-c2ccccc2)nc2c1oc1ccccc12,-0.7%,-3.3,-3.6%,25.8%,-5.3,7.0%
CCOc1ccc2c(c1)ncn2Cc1ccccc1,0.1%,23.7*,-12.8%[46.1 µM],0.0%,108.3*,49.2%
COc1ccc(CNC(=O)C(=O)NCC2OCCN2S(=O)(=O)c2ccc3c(c2)OCCO3)cc1 (stereo unspecified),-9.4%,-1.7,8.1%,-28.3%,-9.8,-2.2%
O=C(OCc1c(Cl)cccc1Cl)c1ccccn1,0.7%,-1.5,-13.8%,0.0%,-18.0,19.4%
COc1ccc(-c2cccc(C(=O)Nc3ccccc3C)c2)cc1,18.3%,0.6,?,9.28µM*,-9.1,4.5%
CCOC(=O)C1=C(CS(=O)(=O)c2ccccc2)NC(=O)NC1c1cccc(OC)c1 (stereo unspecified),?,25.5,3.4%[46.1 µM],-28.2%,27.2,?
Brc1ccc2ncnc(Nc3cccc4ccccc34)c2c1,?,0.5,?,13.1µM*,12.3,?
C#CCOCCOCCOCCNc1nc(N2CCN(C(=O)CCCCCCCCCCNC(=O)Cn3cc(CCCCCN)nn3)CC2)nc(N2CCN(C(=O)CCCCCCCCCCNC(=O)[C@H]([C@@H](C)CC)n3cc(CCCCCN)nn3)CC2)n1,.,.,.,?,.,10.4µM*
